B1: unnamed (peptide)
chain: LRIKRKPVQTFFEFI
B2: unnamed (peptide)
chain: IFLRISINFPLNYPN
B3: unnamed (peptide)
chain: TIRRRAPLSLLESHT
B4: unnamed (peptide)
chain: AATTSTPPLPRRRAT

target: AgAbp1; test: SPOT peptide array binding signal intensity (averaged, normalized) (arbitrary units (background-subtracted, floor 0; scale differs between SH3 domains)); higher = stronger binding of the SH3 domain to the peptide
Procedure, shortened: (§1)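 Binding signal is given in arbitrary units that differ between domains and is the normalized, background-subtracted spot intensity averaged across replicates. Each GST-SH3 fusion from one of four yeast species was made in E. coli BL21(DE3), purified on glutathione Sepharose and incubated at 10 μg/ml overnight at 4°C on cellulose-bound synthetic 15-mer peptides in which cysteines were replaced by serines. Detection used anti-GST antibody, an HRP anti-mouse secondary and luminol, followed by imaging and Genespotter quantification.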

Binder	SPOT peptide array binding signal intensity
B1	76
B2	76
B4	73

target: AgBbc1; test: as above
Procedure, shortened: as §1

Binder	SPOT peptide array binding signal intensity
B1	24.2
B2	233
B4	800

target: AgBem1-D1; test: as above
Procedure, shortened: as §1

Binder	SPOT peptide array binding signal intensity
B1	212
B2	952
B4	≤ 0

target: AgBzz1-D1; test: as above
Procedure, shortened: as §1

Binder	SPOT peptide array binding signal intensity
B1	109
B2	1120
B4	188

target: AgBzz1-D2; test: as above
Procedure, shortened: as §1

Binder	SPOT peptide array binding signal intensity
B1	42
B2	412
B4	53.5

target: AgCyk3; test: as above
Procedure, shortened: as §1

Binder	SPOT peptide array binding signal intensity
B1	4
B2	52.5
B4	3

target: AgFus1; test: as above
Procedure, shortened: as §1

Binder	SPOT peptide array binding signal intensity
B1	398
B2	4330
B4	5

target: AgHof1; test: as above
Procedure, shortened: as §1

Binder	SPOT peptide array binding signal intensity
B1	19.5
B2	218
B4	142

target: AgHse1; test: as above
Procedure, shortened: as §1

Binder	SPOT peptide array binding signal intensity
B1	960
B2	2460
B4	21

target: AgLsb1; test: as above
Procedure, shortened: as §1

Binder	SPOT peptide array binding signal intensity
B1	1
B2	68.8
B4	464

target: AgLsb4; test: as above
Procedure, shortened: as §1

Binder	SPOT peptide array binding signal intensity
B1	136
B2	2440
B4	5320

target: AgMyo5; test: as above
Procedure, shortened: as §1

Binder	SPOT peptide array binding signal intensity
B1	0.5
B2	29.5
B4	12.5

target: AgNbp2; test: as above
Procedure, shortened: as §1

Binder	SPOT peptide array binding signal intensity
B1	72
B2	1630
B4	≤ 0

target: AgRvs167; test: as above
Procedure, shortened: as §1

Binder	SPOT peptide array binding signal intensity
B1	4.33
B2	162
B4	591

target: AgSho1; test: as above
Procedure, shortened: as §1

Binder	SPOT peptide array binding signal intensity
B1	49
B2	2150
B4	≤ 0

target: AgSla1-D1-D2; test: as above
Procedure, shortened: as §1

Binder	SPOT peptide array binding signal intensity
B1	432
B2	74.2
B4	6

target: AgSla1-D3; test: as above
Procedure, shortened: as §1

Binder	SPOT peptide array binding signal intensity
B1	10.5
B2	73.9
B4	≤ 0

target: CaAbp1-D1; test: as above
Procedure, shortened: as §1

Binder	SPOT peptide array binding signal intensity
B1	816
B2	448
B4	142

target: CaAbp1-D2; test: as above
Procedure, shortened: as §1

Binder	SPOT peptide array binding signal intensity
B1	948
B2	305
B4	229

target: CaBbc1; test: as above
Procedure, shortened: as §1

Binder	SPOT peptide array binding signal intensity
B1	91.2
B2	487
B4	1600

target: CaBem1-D1; test: as above
Procedure, shortened: as §1

Binder	SPOT peptide array binding signal intensity
B1	16
B2	666
B4	11

target: CaBzz1-D1; test: as above
Procedure, shortened: as §1

Binder	SPOT peptide array binding signal intensity
B1	107
B2	1170
B4	520

target: CaBzz1-D2; test: as above
Procedure, shortened: as §1

Binder	SPOT peptide array binding signal intensity
B1	59.2
B2	821
B4	362

target: CaCyk3; test: as above
Procedure, shortened: as §1

Binder	SPOT peptide array binding signal intensity
B1	18
B2	107
B4	60.5

target: CaFus1; test: as above
Procedure, shortened: as §1

Binder	SPOT peptide array binding signal intensity
B1	1010
B2	7820
B4	68

target: CaHof1; test: as above
Procedure, shortened: as §1

Binder	SPOT peptide array binding signal intensity
B1	≤ 0
B2	1.25
B4	8.75

target: CaHse1; test: as above
Procedure, shortened: as §1

Binder	SPOT peptide array binding signal intensity
B1	15
B2	1570
B4	≤ 0

target: CaLsb1; test: as above
Procedure, shortened: as §1

Binder	SPOT peptide array binding signal intensity
B1	0.5
B2	63.5
B4	8.5

target: CaLsb4; test: as above
Procedure, shortened: as §1

Binder	SPOT peptide array binding signal intensity
B1	59
B2	477
B4	5270

target: CaMyo5; test: as above
Procedure, shortened: as §1

Binder	SPOT peptide array binding signal intensity
B1	14
B2	156
B4	8

target: CaNbp2; test: as above
Procedure, shortened: as §1

Binder	SPOT peptide array binding signal intensity
B1	468
B2	2110

target: CaRvs167; test: as above
Procedure, shortened: as §1

Binder	SPOT peptide array binding signal intensity
B1	16.5
B2	750

target: CaRvs167-3; test: as above
Procedure, shortened: as §1

Binder	SPOT peptide array binding signal intensity
B1	843
B2	1500

target: CaSho1; test: as above
Procedure, shortened: as §1

Binder	SPOT peptide array binding signal intensity
B1	1260
B2	2060

target: CaSla1-D1-D2; test: as above
Procedure, shortened: as §1

Binder	SPOT peptide array binding signal intensity
B1	37
B2	602

target: CaSla1-D3; test: as above
Procedure, shortened: as §1

Binder	SPOT peptide array binding signal intensity
B1	37
B2	1050

target: ScAbp1; test: as above
Procedure, shortened: as §1

Binder	SPOT peptide array binding signal intensity
B1	355
B2	93.2

target: ScBbc1; test: as above
Procedure, shortened: as §1

Binder	SPOT peptide array binding signal intensity
B1	6.75
B2	59.9

target: ScBem1-D1; test: as above
Procedure, shortened: as §1

Binder	SPOT peptide array binding signal intensity
B1	57
B2	194

target: ScBzz1-D1; test: as above
Procedure, shortened: as §1

Binder	SPOT peptide array binding signal intensity
B1	39.5
B2	558

target: ScBzz1-D2; test: as above
Procedure, shortened: as §1

Binder	SPOT peptide array binding signal intensity
B1	49.5
B2	2990

target: ScCyk3; test: as above
Procedure, shortened: as §1

Binder	SPOT peptide array binding signal intensity
B1	138
B2	127

target: ScFus1; test: as above
Procedure, shortened: as §1

Binder	SPOT peptide array binding signal intensity
B1	651
B2	5050

target: ScHof1; test: as above
Procedure, shortened: as §1

Binder	SPOT peptide array binding signal intensity
B1	5.5
B2	30.8

target: ScHse1; test: as above
Procedure, shortened: as §1

Binder	SPOT peptide array binding signal intensity
B1	1800
B2	3840

target: ScLsb1; test: as above
Procedure, shortened: as §1

Binder	SPOT peptide array binding signal intensity
B1	21.2
B2	12.8

target: ScLsb2; test: as above
Procedure, shortened: as §1

Binder	SPOT peptide array binding signal intensity
B1	5.5
B2	64

target: ScLsb3; test: as above
Procedure, shortened: as §1

Binder	SPOT peptide array binding signal intensity
B1	156
B2	1490

target: ScLsb4; test: as above
Procedure, shortened: as §1

Binder	SPOT peptide array binding signal intensity
B1	23
B2	396

target: ScMyo3; test: as above
Procedure, shortened: as §1

Binder	SPOT peptide array binding signal intensity
B1	7
B2	32.5

target: ScMyo5; test: as above
Procedure, shortened: as §1

Binder	SPOT peptide array binding signal intensity
B1	1.75
B2	114

target: ScNbp2; test: as above
Procedure, shortened: as §1

Binder	SPOT peptide array binding signal intensity
B1	150
B2	2820

target: ScPex13; test: as above
Procedure, shortened: as §1

Binder	SPOT peptide array binding signal intensity
B1	18
B2	516

target: ScRvs167; test: as above
Procedure, shortened: as §1

Binder	SPOT peptide array binding signal intensity
B1	24.2
B2	223

target: ScSho1; test: as above
Procedure, shortened: as §1

Binder	SPOT peptide array binding signal intensity
B1	718
B2	6350

target: ScSla1-D1-D2; test: as above
Procedure, shortened: as §1

Binder	SPOT peptide array binding signal intensity
B1	220
B2	880

target: ScSla1-D3; test: as above
Procedure, shortened: as §1

Binder	SPOT peptide array binding signal intensity
B1	14
B2	344

target: SpAbp1-D1; test: as above
Procedure, shortened: as §1

Binder	SPOT peptide array binding signal intensity
B1	228
B2	211

target: SpBbc1; test: as above
Procedure, shortened: as §1

Binder	SPOT peptide array binding signal intensity
B1	5
B2	238

target: SpBzz1-D1; test: as above
Procedure, shortened: as §1

Binder	SPOT peptide array binding signal intensity
B1	128
B2	1240

target: SpBzz1-D2; test: as above
Procedure, shortened: as §1

Binder	SPOT peptide array binding signal intensity
B1	0.5
B2	97
B3	≤ 0

target: SpCyk3; test: as above
Procedure, shortened: as §1

Binder	SPOT peptide array binding signal intensity
B1	2
B2	35
B3	2

target: SpHof1; test: as above
Procedure, shortened: as §1

Binder	SPOT peptide array binding signal intensity
B1	436
B2	342
B3	148

target: SpHof1-2; test: as above
Procedure, shortened: as §1

Binder	SPOT peptide array binding signal intensity
B1	14
B2	157
B3	3.5

target: SpHof1-3; test: as above
Procedure, shortened: as §1

Binder	SPOT peptide array binding signal intensity
B1	784
B2	1040
B3	504

target: SpHse1; test: as above
Procedure, shortened: as §1

Binder	SPOT peptide array binding signal intensity
B1	686
B2	2240
B3	598

target: SpLsb1; test: as above
Procedure, shortened: as §1

Binder	SPOT peptide array binding signal intensity
B1	4.25
B2	33
B3	3

target: SpLsb4; test: as above
Procedure, shortened: as §1

Binder	SPOT peptide array binding signal intensity
B1	100
B2	625
B3	135

target: SpMyo1; test: as above
Procedure, shortened: as §1

Binder	SPOT peptide array binding signal intensity
B1	4.5
B2	168
B3	≤ 0

target: SpNbp2; test: as above
Procedure, shortened: as §1

Binder	SPOT peptide array binding signal intensity
B1	370
B2	1680
B3	350

target: SpPex13; test: as above
Procedure, shortened: as §1

Binder	SPOT peptide array binding signal intensity
B1	23.5
B2	1640
B3	7

target: SpRvs167; test: as above
Procedure, shortened: as §1

Binder	SPOT peptide array binding signal intensity
B1	32.5
B2	239
B3	6.33

target: SpSla1-D1-D2; test: as above
Procedure, shortened: as §1

Binder	SPOT peptide array binding signal intensity
B1	≤ 0
B2	68
B3	5

target: SpSla1-D3; test: as above
Procedure, shortened: as §1

Binder	SPOT peptide array binding signal intensity
B1	37
B2	512
B3	4.5

Reference: the supplement of paper PMC4466140
